Experimental data taken from PubChem BioAssay AID894 (National Center for Advancing Translational Sciences (NCATS), 2007).
Where “and” joins values, the source holds several entries; their conditions need not be identical. Equal entries are not always repeated. Out of some 150,000 compounds screened, about 6,500 (4.3%) were called active. Not shown: some 12% with an inconclusive outcome. What follows is part of a selection rich in actives, with near analogues and random picks from the rest. A number with no mark means an inactive call. Calls follow the shape of the dose curve; as a rule, active = well fitted inhibition curve with a large enough effect (not every such curve was filed as active); inconclusive = small, poorly fitted or top-dose-only effect, or another doubt; inactive = no such curve, though single readings can be large or run the other way.

The molecules below were run against 15-hydroxyprostaglandin dehydrogenase [NAD(+)] (Homo sapiens) (UniProt P15428) (assay: qHTS Assay for Inhibitors of HPGD (15-Hydroxyprostaglandin Dehydrogenase)). Conditions: purified HPGD, NADH fluorescence kinetic, PGE2 substrate; activity change, negative = inhibition: active compounds read low.
Chain of 15-hydroxyprostaglandin dehydrogenase [NAD(+)] (Homo sapiens) (P15428 whole entry, looked up): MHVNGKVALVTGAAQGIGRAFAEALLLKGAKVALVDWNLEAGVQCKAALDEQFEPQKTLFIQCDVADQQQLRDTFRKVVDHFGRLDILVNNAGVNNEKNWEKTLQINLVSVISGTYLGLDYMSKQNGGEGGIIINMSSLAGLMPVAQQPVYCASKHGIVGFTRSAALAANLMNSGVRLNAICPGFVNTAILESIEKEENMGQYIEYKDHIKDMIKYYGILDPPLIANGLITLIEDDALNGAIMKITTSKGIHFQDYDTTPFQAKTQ
Procedure, shortened: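 20 nM HPGD preincubated 15 min at room temperature with compound in 50 mM Tris-HCl pH 8, 0.01% Tween 20. Started with 1 mM NAD+ and 30 uM prostaglandin E2; NADH fluorescence (360/450 nm) read 5 times over 30-s intervals, last minus first.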
% is scaled to controls: 0 for no effect and ±100 for the full control effect; potency is read from the fitted curve at half-maximal effect.

Structure (SMILES)	activity change, negative = inhibition	Potency
O=C(Nc1ccon1)c1cccc(Cl)c1	-28.3%	–
C[C@H]1Cc2c(-c3ccccc3)nc3c(c2CO1)CN(S(=O)(=O)c1ccc(Cl)c2nonc12)CC3	-7.2%	–
CN(Cc1ccccc1)C(=O)COc1ccccc1	-21.3%	–
COc1ccc(S(=O)(=O)NC(C)C)cc1C(=O)NC1CCCCC1	-17.6%	–
CCOC(=O)c1[nH]c2c(c1-c1ccccc1)C(=O)CC(c1ccc(Cl)cc1)C2 (stereo unspecified)	-2.93%	–
CC(C)c1ccc(Nc2nnc(SCC(=O)c3nnc(-c4ccccc4)o3)s2)cc1	–	31.6 µM (active)
C/C(=N/NC(=O)CSc1ccccn1)c1ccc([N+](=O)[O-])cc1	-12.7%	–
CCOC(=O)/C=C/C(=O)OCC(=O)NC(c1ccccc1)c1ccccc1	-29.7%	–
Cc1ccc(C(c2nnnn2CS(=O)(=O)c2ccc(C)cc2)N2CCC(C(N)=O)CC2)cc1 (stereo unspecified)	-7.21%	–
CCCCN(CC)C(=O)c1ccc2c(c1)OCO2	–	12.6 µM (active)
CCC(C)(C)c1ccc(Oc2ccc(NC(=O)COC(=O)C3=COCCO3)cc2)cc1	–	14.1 µM (active)
COc1ccc(N2C(=O)C(CC(=O)Nc3ccc(F)cc3)N(CCc3cccs3)C2=O)cc1 (stereo unspecified)	-5.46%	–
CCn1c(CNc2ccc(OC)cc2)nnc1SCC(=O)c1ccc(OC)cc1	–	14.1 µM (active)
O=C(CSc1nnc(SCc2ccc(Cl)cc2)s1)N/N=C/c1ccccc1Cl	-3.98%	–
CC(NC(=S)Nc1ccccc1)C1COc2ccccc2O1 (stereo unspecified)	-1.93%	–
COc1ccc(-n2c(=S)[nH]c3sc4c(c3c2=O)CCc2ccccc2-4)cc1	–	12.6 µM (active)
O=C(Nc1cccc2ncccc12)C(Cl)(Cl)Cl	-18.4%	–
Cn1cnc([N+](=O)[O-])c1Sc1ccccc1	–	15.8 µM (active)
COc1ccc(CNC(=O)C2CCC(CNc3c(N4CCOCC4)c(=O)c3=O)CC2)cc1 (stereo unspecified)	-17.3%	–
CCCCOc1ccc(C(=O)NCC(=O)OCC(=O)N2CCN(S(=O)(=O)c3ccc(C)cc3C)CC2)cc1	-0.54%	–
CC(C)CNC(=O)COC(=O)/C=C/c1ccccc1[N+](=O)[O-]	–	28.2 µM (active)
COc1ccccc1-c1nnc(NC(=O)c2ccc3ncsc3c2)o1	-16.3%	–
CCN(CC)C(=O)CSc1nc2ccccc2o1	-23.4%	–
CCCSc1nc2[nH]ncc2c(=O)[nH]1	-15.8%	–

Structure (SMILES)	activity change, negative = inhibition	Potency
O=C(O)Cc1ccc(-c2ccccc2)cc1	-9.59% and -19%	–
O=C1c2ccccc2S(=O)(=O)N1CC(O)Cn1c2ccccc2c2ccccc21 (stereo unspecified)	–	8.91 µM (active)
Cc1ccc(S(=O)(=O)C2C(=O)NC3(C)CC2c2ccccc2O3)cc1 (stereo unspecified)	-19.6%	–
Cc1cnc(NC(=O)CSc2nnc(C)s2)s1	-0.21%	–
O=C(COc1ccc(/C=N/NC(=O)c2ccc(O)cc2)cc1)Nc1ccc([N+](=O)[O-])cc1	-5.7%	–
COc1ccc(Cc2nnc(N/N=C/c3ccccc3O)[nH]c2=O)cc1OC	-16.1%	–
COc1ccccc1C1SCCN1C(=O)c1ccc([N+](=O)[O-])cc1 (stereo unspecified)	-2.04%	–
COc1ccc(-c2nc(CS(=O)CC(=O)N3CCc4ccccc4C3)c(C)o2)cc1 (stereo unspecified)	-23.2%	–
Cc1cnc(NC(=O)CSc2nnc(-c3ccccc3)n2Cc2ccccc2)s1	-9.73%	–
S=C(NCCc1ccccc1)NCc1ccccc1Cl	-18.9%	–
C/C(CCC(=O)OC[C@H]1O[C@H](C#Cc2ccccc2)C=C[C@@H]1Oc1ccc(C)cc1)=N\OC[C@@H](O)[C@H]1O[C@@H]2OC(C)(C)O[C@@H]2[C@H]1O	-19.5%	–
Cc1cc(SCC(=O)c2ccccc2)nc(SCC(=O)c2ccccc2)n1	–	28.2 µM (active)
Cc1ccc(CNC(=O)c2ccccc2CCc2ccccc2)cc1	-19.3%	–
CCCC(NC(=O)c1ccco1)c1nc2ccccc2[nH]1 (stereo unspecified)	-3.61%	–
COc1ccc(/C=N/NC(=O)c2ccccc2)cc1OS(=O)(=O)c1ccccc1	-15.2%	–
Cc1n[nH]c(=S)n1/N=C/c1ccc(Br)o1	-10%	–
N#Cc1ccsc1NC(=O)CN1CCN(S(=O)(=O)c2cc(Cl)ccc2Cl)CC1	-24.3%	–
CCOc1ccc(S(=O)(=O)NCC2CCCO2)cc1 (stereo unspecified)	-2.22%	–
Cc1ccc(C2=NN(C(=O)CSc3nc(N)cc(N)n3)C(c3ccco3)C2)cc1 (stereo unspecified)	-20.9%	–
C/C(=C\C(=O)c1ccc(Br)cc1)N1CCCCC1	-21.6%	–
COCc1c(C(=O)N/N=C/C2CC=CCC2)nnn1-c1nonc1N (stereo unspecified)	-10.3%	–
Cn1c(=O)c2c(nc(Br)n2CCSc2nc3ccccc3o2)n(C)c1=O	–	31.6 µM (active)
O=C(NNC1CC(=O)N(c2cccc(Cl)c2)C1=O)c1cccnc1 (stereo unspecified)	-13.5%	–
C=CCOC(=O)NC(c1ccc(F)c(F)c1)C(C(=O)COC)C(=O)OC (stereo unspecified)	-10.1% and -9.32%	–

Structure (SMILES)	activity change, negative = inhibition	Potency
O=C(OCC(=O)c1cccs1)C1=COCCO1	-17.4%	–
CN(CC(=O)Nc1ccc(S(=O)(=O)N2CCCC2)cc1)Cc1ccc(Cl)c(Cl)c1	-13.8%	–
COc1cc(OC)nc(NC(=O)CCl)n1	-16.6%	–
Cc1ccc(-c2cn3cc([N+](=O)[O-])ccc3n2)cc1	-11.8%	–
CCOC(=O)c1sc(NC(=O)CSc2nc(C)cc(C(F)(F)F)n2)c(C#N)c1C	–	3.55 µM (active)
O=C(c1ccc2c(c1)OCO2)N1CCOCC1	–	14.1 µM (active)
O=C(NCc1cccs1)C(=O)NCC1OCCCN1S(=O)(=O)c1ccc(F)cc1 (stereo unspecified)	-5.48%	–
Cc1cc(C(=O)NNC(=S)Nc2ccccc2C)cs1	-17.5%	–
COc1cc(C(=O)NC(=S)NCc2ccco2)cc(OC)c1OC	-21.9%	–
COC(=O)c1cccc(NC(=O)CSc2nc(C)cc(=O)[nH]2)c1	–	20 µM (active)
C[N+]1(CC(O)COc2ccccc2)CCN(C(=O)c2ccc([N+](=O)[O-])cc2)CC1 (stereo unspecified)	-8.27%	–
COc1cc(C(=S)N2CCOCC2)cc(OC)c1OC(=O)c1cc([N+](=O)[O-])cc([N+](=O)[O-])c1	-12%	–
Cc1ccc(S(=O)(=O)N(C)C)cc1NC(=O)/C=C/c1cccs1	-12.9%	–
C[C@@H](O)c1nc2ccccc2n1N	-7.02%	–
O=c1c(O)c(Br)ccc2c(Br)c(O)c(O)c(O)c12	–	15.8 µM (active)
O=S(=O)(NCC1CCCO1)c1cnc(Cl)c(Cl)c1 (stereo unspecified)	-16.1%	–
CCCCCn1c(SCCC(C)C)nc2c1c(=O)[nH]c(=O)n2C	–	20 µM (active)
CCCCn1c(O)c(N=NC(=O)Cn2c(C(F)(F)F)nc3ccccc32)c2ccccc21	-5.51%	–
CCOC(=O)CC(NC(=O)C1c2ccccc2Oc2ccccc21)c1ccc(C)cc1 (stereo unspecified)	6.16%	–
O=C(CSc1nc2ccc([N+](=O)[O-])cc2[nH]1)c1ccc(Cl)cc1	-4.65%	–
COC(=O)C1=C(C)NC2=C(C(=O)c3ccccc32)C1c1ccc(-c2ccc(C(=O)O)cc2)o1 (stereo unspecified)	–	17.8 µM (active)
COc1ccc(C(=O)Nc2c(Cl)cc(Cl)cc2C(=O)N2CCC(C)CC2)cc1	-13.4%	–
COc1cc(OC)cc(C(=O)NCCSCc2ccco2)c1	–	20 µM (active)
Cn1c(-c2sc3cc(C(F)(F)F)cnc3c2-c2ccccc2)n[nH]c1=S	–	31.6 µM (active)

Structure (SMILES)	activity change, negative = inhibition	Potency
Cc1ccc(S(=O)(=O)N(CC(=O)N2CCc3ccccc3C2)c2cccc(Cl)c2)cc1	-8.94%	–
COc1ccc(/C=C(/NC(=O)c2ccc(C)cc2)c2nc3ccccc3[nH]2)cc1OC	-24.1%	–
CCOc1ccc(C(=O)NC(=S)Nc2ccc(NC(=O)C(C)C)cc2)cc1[N+](=O)[O-]	-3.94%	–
O=C(c1ccc(CSc2ccccc2)cc1)N1CCCCCC1	–	0.316 µM (active)
CCC1CCCCN1C(=S)Nc1ccc(C(C)=O)cc1 (stereo unspecified)	-21.2%	–
CCNC(=O)NC(=O)C(C)OC(=O)C1CCN(S(=O)(=O)c2ccccc2F)CC1 (stereo unspecified)	-13.3%	–
CC(C)CNC(=S)Nc1ccc(F)cc1	-4.13%	–
CC(Nc1oc(-c2ccccc2)nc1-c1ccccc1)c1ccccc1 (stereo unspecified)	0.641% and -7.86%	–
CCOC(=O)c1c(/N=C/C2C(=O)CC(C)(C)CC2=O)sc(C)c1C	-11.6%	–
CC(C)c1ccc(/C=C/C(=O)NNC(=O)c2cccnc2)cc1	-6.71%	–
Cc1cc(C)c(C#N)c(SCc2ccccc2C(=O)O)n1	-15%	–
CC(=O)Nc1ccc(S(=O)(=O)NC2(C(F)(F)F)C(=O)Nc3c2c(=O)[nH]c(=O)n3Cc2ccccc2)cc1 (stereo unspecified)	–	17.8 µM (active)
CCn1c(SCC(=O)NCC2CCCO2)nc2cc(S(=O)(=O)N3CCCCC3)ccc21 (stereo unspecified)	-12.7%	–
CCOC(=O)c1ccc(N2C(=O)CC(N(C)Cc3ccccc3)C2=O)cc1 (stereo unspecified)	-4.27%	–
CC(C)Cc1cc(C(=O)NCCc2ccccc2)no1	-20.6%	–
CNS(=O)(=O)c1ccc(N2CCCC2=O)c([N+](=O)[O-])c1	-12.5%	–
O=C(NCc1ccco1)O[C@@H]1C(=O)c2cc(Br)ccc2O[C@H]1c1ccc2c(c1)OCO2	-7.84%	–
CCOC(=O)NCc1ccc2c(c1)OCO2	-9.86%	–
CCOc1ccc(N2C(=O)/C(=C/c3ccc(C)o3)N(C)C2=S)cc1	-30%	–
CCc1ccccc1NC(=O)CN(C)C(=O)COc1ccc(C)nc1[N+](=O)[O-]	-2.83%	–
CCC(CC)C(=O)Nc1cccc(C(=O)N2CCCC2)c1	-4.19%	–
Cc1nnc(SCc2cc(=O)[nH]c(N3CCN(Cc4ccccc4)CC3)n2)s1	–	10 µM (active)
CCOc1cc(/C=N/O)cc(Br)c1OC	-21.3%	–
O=C(NCc1ccco1)c1cc(-c2cccnc2)nc2ccc(Cl)cc12	-28%	–
